Screens deposited in PubChem BioAssay by Johns Hopkins Ion Channel Center.
Most compounds without a hit are left out; they make up all but 1.6% or so of the library.
KCNQ2 inh = KCNQ2 (rat) channel inhibition | CHO-K1 KCNQ2, FluxOR thallium flux, 20 min; stronger effect = lower value | B-score at 10 µM | 310,000 tested, 1.1% active | AID 2156;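 active = fluorescence ratio B-score at most minus 3 library SDs, with starting brightness B-score within 2 library SDs, cut at about -5.5 in these data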
Target sequence (O88943 whole entry, looked up): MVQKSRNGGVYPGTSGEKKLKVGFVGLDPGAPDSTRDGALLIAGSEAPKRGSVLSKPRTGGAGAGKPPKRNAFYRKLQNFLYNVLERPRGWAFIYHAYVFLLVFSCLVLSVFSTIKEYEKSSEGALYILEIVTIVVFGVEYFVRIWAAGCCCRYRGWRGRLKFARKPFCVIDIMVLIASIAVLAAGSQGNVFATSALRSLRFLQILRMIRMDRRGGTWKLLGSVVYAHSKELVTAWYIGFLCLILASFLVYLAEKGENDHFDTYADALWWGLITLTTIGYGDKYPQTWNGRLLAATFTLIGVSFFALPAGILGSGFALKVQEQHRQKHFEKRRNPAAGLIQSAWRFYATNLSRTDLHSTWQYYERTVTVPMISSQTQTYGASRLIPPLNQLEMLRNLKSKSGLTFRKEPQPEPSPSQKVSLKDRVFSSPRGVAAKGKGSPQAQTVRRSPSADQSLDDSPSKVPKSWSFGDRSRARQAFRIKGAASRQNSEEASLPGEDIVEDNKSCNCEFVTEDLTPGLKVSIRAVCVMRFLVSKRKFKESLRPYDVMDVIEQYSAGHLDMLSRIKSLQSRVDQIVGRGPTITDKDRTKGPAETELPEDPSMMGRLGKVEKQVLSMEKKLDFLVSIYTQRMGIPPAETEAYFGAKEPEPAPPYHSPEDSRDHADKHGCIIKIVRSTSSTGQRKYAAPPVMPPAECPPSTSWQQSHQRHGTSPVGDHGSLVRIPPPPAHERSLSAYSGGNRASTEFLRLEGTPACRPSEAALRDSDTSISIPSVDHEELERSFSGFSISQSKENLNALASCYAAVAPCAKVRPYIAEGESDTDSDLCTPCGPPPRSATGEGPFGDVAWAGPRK
KCNQ2 enhance = potentiators of rat KCNQ2 potassium channel. O88943. CHO-K1 KCNQ2, FluxOR thallium flux fluorescence; stronger effect = higher value. B-score at 10 µM. 310,000 tested, 0.54% active;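 active = fluorescence ratio B-score at least 3 SD of library B-scores, with initial fluorescence B-score within 3 of them, cut at about 5.3 in these data; same plate scores as AID 2156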;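 also: B-score of peak minus minimum over baseline fluorescence ratio after K+ and Tl+ stimulus; positive B-score means potentiation of KCNQ2 with more thallium influx and brighter signal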
KCNQ2 inh conf = rat KCNQ2 channel inhibition, confirmatory screen | shares compounds with KCNQ2 inh | KCNQ2-expressing cells, thallium flux; stronger effect = lower value | activity change, negative = inhibition, % at 10 µM | 1,000 tested, 57% active | AID 493025;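 also: 0% = vehicle wells and values are ratio percent relative to vehicle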
KCNQ1 spec = human KCNQ1 activity in KCNQ2 inhibitor specificity screen | shares compounds with KCNQ2 inh | KCNQ1-expressing cells, FluxOR thallium flux fluorescence; stronger effect = lower value | activity change, negative = inhibition, % at 10 µM | 1,000 tested, 15% active;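 active = activity change at least 3 SD of negative controls below their mean in both duplicate wells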;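 also: CHO cells stably transfected with KCNQ1 and depolarized by potassium stimulus; peak minus minimum fluorescence over baseline after thallium addition; 0% = vehicle negative control and -100% = blank without thallium stimulus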
CHO Tl ctr = KCNQ2 inhibitor counter-screen hit in parental CHO cells; activity change, % at 10 µM; shares compounds with KCNQ2 inh; thallium flux counter-screen; stronger effect = lower value; 1,000 tested, 14% active;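 also: 0% = vehicle negative controls with stimulus buffer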
KCNQ2 patch conf = confirmation of rat KCNQ2 potassium channel inhibitors; KCNQ2-expressing cells, automated patch clamp current; shares compounds with KCNQ2 inh; AID 588531; 550 tested, 49% active; calls only at 10 µM
Active calls of the source: *; i = inactive; / = not tested or not shown; + = active, no number. Unless noted, no rule for the calls is given here.

SMILES	KCNQ2 inh	KCNQ2 enhance	KCNQ2 inh conf	KCNQ1 spec	CHO Tl ctr	others
CCn1c(SCC(O)c2ccccc2)nnc1-c1ccccc1 (centres undefined)	i	0.68	/	/	/
Cc1ccc(Cn2ncc3c(N4CCN(Cc5ccc(Cl)cc5)CC4)ncnc32)cc1	i	/	/	/	/
CCOC(=O)C(C)(C)N(Cc1cccc(C)c1)S(=O)(=O)c1cccc([N+](=O)[O-])c1	i	/	/	/	/
COCCN(C(=O)Cc1cccs1)C(C(=O)NCc1ccc(OC)cc1)c1ccc(C(C)C)cc1 (centres undefined)	-8.6*	-8.6	-35%*	i	i	KCNQ2 patch conf=+
CCCCn1nnnc1NCc1cc(Cl)c(OC)c(OC)c1	i	0.47	/	/	/
COc1ccc(C2(C(=O)NCc3ccccc3Cl)CCOCC2)cc1OC	i	0.8	/	/	/
O=C(Oc1ccccc1)c1cc2ccccc2oc1=O	i	/	/	/	/
CN(C)CC1CCCCC1OC(=O)c1ccc(Cl)cc1 (centres undefined)	i	0.35	/	/	/
O=C(NC1CC1)c1ccc(-n2cccc2)cc1	i	/	/	/	/
COc1cc(-c2cc(C(=O)Nc3c(Cl)cc(Cl)cc3Cl)c3ccccc3n2)cc(OC)c1OC	-7.2*	-7.2	-25%*	i	i	KCNQ2 patch conf=+
COc1ccc(CCN(C)C(=O)c2cc(-c3ccccc3)nc3ccc(C)cc23)cc1OC	-7.1*	-7.1	-34%*	-34%*	-26%*	KCNQ2 patch conf=+
CC(C)Cn1cc(C(=O)N2CCOCC2)c2c3ccccc3n(C)c2c1=O	i	/	/	/	/
CCCc1nc(SCC(=O)NCc2ccco2)c2c(=O)n(C)c(=O)n(C)c2n1	i	2.5	/	/	/
COc1cccc(Nc2nc(NCCO)c3ccccc3n2)c1	i	/	/	/	/
COC(=O)C(NC(C)=O)(Nc1nc(C)cs1)C(F)(F)F (centres undefined)	i	/	/	/	/
CC(C)c1nnc(SCC(=O)N2CCOCC2)n1C	i	0.9	/	/	/
CCOC(=O)C1=C(N)OC2=C(C(=O)CC(C)(C)C2)C1C1CCCCC1 (centres undefined)	-7.5*	-7.5	/	/	/
Cn1c(C(=O)N(Cc2ccccc2)Cc2cccs2)cc2sccc21	i	/	/	/	/
CC(=O)C1=C(C)NC(SCC(=O)c2ccc(Cl)cc2Cl)=C(C#N)C1c1ccco1 (centres undefined)	i	1.4	/	/	/
O=C(Cn1cnc2ccccc2c1=O)Nc1nc2ccccc2s1	i	0.26	/	/	/
Cc1ccc(N2CC(C(=O)OCc3nc(N)nc(Nc4ccccc4C)n3)CC2=O)cc1 (centres undefined)	i	0.86	/	/	/
CC(=O)CSc1nc2ccccc2s1	i	/	/	/	/
COc1cccc(C(=O)NN=C2CCCC2)c1	i	/	/	/	/
O=C(c1cccn2c(=O)c3cc(Cl)ccc3nc12)N1CCOCC1	i	0.1	/	/	/
CCOC(=O)c1c(-c2cccs2)csc1NC(=O)CN1CC(C)OC(C)C1 (centres undefined)	-8.1*	-8.1	-19%*	i	i	KCNQ2 patch conf=i
SMILES	KCNQ2 inh	KCNQ2 enhance	KCNQ2 inh conf	KCNQ1 spec	CHO Tl ctr	others
Cc1cc(S(=O)(=O)c2ccc([N+](=O)[O-])cn2)ccc1Br	i	/	/	/	/
CN(C)c1ccnc(NCc2ccccc2)c1C#N	i	0.98	/	/	/
CCN(CC)C(=O)c1cc2c(=O)c3cc(F)ccc3oc2nc1C	-9.6*	-9.6	-23%*	i	i	KCNQ2 patch conf=+
O=S(=O)(N1CCCCC1)N1CCN(CC(O)COc2ccc3cc(Br)ccc3c2)CC1 (centres undefined)	i	1.1	/	/	/
O=[N+]([O-])c1ccc(N2CCc3ccccc3C2)cc1	-7.1*	-7.1	i	i	i
CCNc1oc(-c2ccc(OC)cc2)nc1S(=O)(=O)c1ccc(Br)cc1	i	0.12	/	/	/
COc1ccc(CNC(=S)NC2CCCC2)cc1	i	0.39	/	/	/
CCOC(=O)c1c(-c2ccc(-c3ccccc3)cc2)csc1NC(=O)CNCCN(C)C	-8.8*	-8.8	i	i	i
O=C(c1ccco1)N(CCC(c1ccccc1)c1ccco1)Cc1ccc(F)cc1 (centres undefined)	-7.8*	-7.8	-46%*	-46%*	-42%*	KCNQ2 patch conf=+
O=C(NCCc1ccc(C(F)(F)F)cc1)C1CCC(=O)N(CCCN2CCCC2=O)C1 (centres undefined)	i	0.01	/	/	/
Cn1c(C(=O)N(Cc2ccccc2)Cc2ccccn2)cc2sccc21	-8.3*	-8.3	i	i	i
COc1ccccc1CC(=O)NC1CCCc2ccccc21 (centres undefined)	-7.1*	-7.1	-24%*	i	i	KCNQ2 patch conf=+
